Measurements as given in PubChem BioAssay (Tox21).
Records with an inconclusive call do not appear. Active and inactive are the calls of the source. Unless noted, calls follow the shape of the dose curve; as a rule, active = well fitted curve in the direction sought with a large enough effect in the repeat runs; inconclusive = weak or mixed curves; inactive = no such curve, though single readings can be large; an effect the other way counts as inactive or inconclusive.

Columns and labels:
[1] = qHTS assay to identify small molecule agonists of the sonic hedgehog signaling (Shh) pathway - cell viability counter screen (AID 1259366); also: nearly all actives have a fitted effect of over 50% in size
How it was run: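 Compounds in DMSO were pin-transferred onto 3T3 Gli1-Luc cells that had settled 4hr; plates then stood 24hr at 37C and 5% CO2. One hour before the end, CellTiter-Fluor was added and fluorescence recorded.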

[2] = qHTS assay to identify small molecule antagonists of the sonic hedgehog signaling (Shh) pathway - cell viability counter screen (AID 1259367); also: nearly all actives have a fitted effect of over 55% in size
How it was run: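 NIH/3T3-derived Gli1-Luc reporter cells, 2,000/well, plated 4 hr before compound addition, then stimulated with conditioned medium for 24 hr at 37C. Viability measured in the same wells by CellTiter-Fluor fluorescence, reagent added at 23 hr for 1 hr.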

[3] = qHTS assay to identify small molecule agonists of the sonic hedgehog signaling (Shh) pathway (AID 1259368; calls by dose curve; also: series mostly up to about 92 µM; nearly all actives have a fitted effect of over 15% in size)
How it was run: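 NIH/3T3-derived 3T3Gli1-Luc cells carrying a stably integrated Gli1 response element–firefly luciferase reporter were plated, left 4 hr at 37 C, then given compounds in DMSO for 24 hr. Luminescence was read 30 min after adding luciferase reagent.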

[4] = molecular target: Estrogen receptor beta (Homo sapiens) (UniProt Q92731); assay: qHTS assay to identify small molecule agonists of the estrogen receptor beta (ER-beta) signaling pathway (AID 1259377; active = well fitted activation curve with a large enough effect in the signal ratio in the repeat runs, not every such curve was filed as active; the % refers to the signal ratio)
Sequence of Estrogen receptor beta (Homo sapiens) (Q92731 whole entry, looked up): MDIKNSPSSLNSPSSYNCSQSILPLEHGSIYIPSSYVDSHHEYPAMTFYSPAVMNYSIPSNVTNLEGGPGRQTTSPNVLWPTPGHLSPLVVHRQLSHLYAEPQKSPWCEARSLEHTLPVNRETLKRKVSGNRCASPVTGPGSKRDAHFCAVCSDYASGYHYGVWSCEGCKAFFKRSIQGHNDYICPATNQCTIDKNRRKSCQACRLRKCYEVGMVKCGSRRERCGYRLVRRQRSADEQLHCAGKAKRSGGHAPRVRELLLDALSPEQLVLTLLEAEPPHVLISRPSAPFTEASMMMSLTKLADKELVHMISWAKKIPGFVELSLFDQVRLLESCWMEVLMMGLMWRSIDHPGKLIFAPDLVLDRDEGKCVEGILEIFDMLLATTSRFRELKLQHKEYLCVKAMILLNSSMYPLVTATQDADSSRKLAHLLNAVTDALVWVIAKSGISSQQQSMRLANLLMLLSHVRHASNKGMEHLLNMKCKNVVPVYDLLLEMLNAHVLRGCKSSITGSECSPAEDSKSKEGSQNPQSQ
How it was run: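 qHTS in ER-beta-UAS-bla HEK293T cells: 6 hr settling, then 16 hr compound at 37C, then LiveBLAzer substrate 2 h at RT before fluorescence reading.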

[5] = molecular target: Estrogen receptor beta (Homo sapiens) (UniProt Q92731); assay: qHTS assay to identify small molecule antagonists of the estrogen receptor beta (ER-beta) signaling pathway (AID 1259378; active = well fitted inhibition curve with a large enough effect in the signal ratio in the repeat runs, not every such curve was filed as active; the % refers to the signal ratio)
How it was run: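 ER-beta-UAS-bla HEK293T cells in 2% charcoal-stripped FBS medium treated with compound plus 1nM final 17-beta-estradiol for 16 hr at 37C. Beta-lactamase reporter read by FRET substrate fluorescence after 2 hours at room temperature.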

[6] = qHTS assay to identify small molecule agonists of the androgen receptor (AR) signaling pathway in the presence of an antagonist - cell viability counter screen (AID 1259379);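 also: MDA-kb2 human breast cancer cells carrying an MMTV luciferase reporter; series mostly up to about 92 µM; nearly all actives have a fitted effect of over 25% in size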
How it was run: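 MDA-kb2 human breast carcinoma cells (stable MMTV-luciferase, AR/GR responsive) were seeded 3,000 cells/well, pre-incubated 5 hr at 37C without CO2, then given 3.0uM nilutamide and compounds at 15 concentrations for 16 hr. Viability was read by CellTiter-Fluor fluorescence.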

[7] = qHTS assay to identify small molecule antagonists of the estrogen receptor beta (ER-beta) signaling pathway - cell viability counter screen (AID 1259382); also: series mostly up to about 92 µM; nearly all actives have a fitted effect of over 55% in size
How it was run: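 ER-beta-UAS-bla HEK293T cells (2,000/well, 2% charcoal-stripped FBS) were pre-incubated 6 hr at 37C, then given compound plus 1nM final 17-beta-estradiol for 16 hr. Viability was read in the same wells by CellTiter-Glo luminescence after 30 min at room temperature.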

[8] = qHTS assay to identify small molecule agonists or antagonists of the thyroid stimulating hormone receptor (TSHR) signaling pathway - wild type cell line counter screen (AID 1259384; calls by dose curve)
How it was run: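 Wild-type Hek293 cells, 800/well, 18 h at 37C, then compound with Ro20-1724 for 30 min RT. cAMP by HTRF (cAMP-d2/anti-cAMP cryptate), 1 h RT, fluorescence read. 15 concentrations, triplicates.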

[9] = molecular target: Thyrotropin receptor (Homo sapiens) (UniProt P16473); assay: qHTS assay to identify small molecule antagonists of the thyroid stimulating hormone receptor (TSHR) signaling pathway (AID 1259385; calls by dose curve; also: nearly all actives have a fitted effect of over 20% in size)
Sequence of Thyrotropin receptor (Homo sapiens) (P16473 whole entry, looked up): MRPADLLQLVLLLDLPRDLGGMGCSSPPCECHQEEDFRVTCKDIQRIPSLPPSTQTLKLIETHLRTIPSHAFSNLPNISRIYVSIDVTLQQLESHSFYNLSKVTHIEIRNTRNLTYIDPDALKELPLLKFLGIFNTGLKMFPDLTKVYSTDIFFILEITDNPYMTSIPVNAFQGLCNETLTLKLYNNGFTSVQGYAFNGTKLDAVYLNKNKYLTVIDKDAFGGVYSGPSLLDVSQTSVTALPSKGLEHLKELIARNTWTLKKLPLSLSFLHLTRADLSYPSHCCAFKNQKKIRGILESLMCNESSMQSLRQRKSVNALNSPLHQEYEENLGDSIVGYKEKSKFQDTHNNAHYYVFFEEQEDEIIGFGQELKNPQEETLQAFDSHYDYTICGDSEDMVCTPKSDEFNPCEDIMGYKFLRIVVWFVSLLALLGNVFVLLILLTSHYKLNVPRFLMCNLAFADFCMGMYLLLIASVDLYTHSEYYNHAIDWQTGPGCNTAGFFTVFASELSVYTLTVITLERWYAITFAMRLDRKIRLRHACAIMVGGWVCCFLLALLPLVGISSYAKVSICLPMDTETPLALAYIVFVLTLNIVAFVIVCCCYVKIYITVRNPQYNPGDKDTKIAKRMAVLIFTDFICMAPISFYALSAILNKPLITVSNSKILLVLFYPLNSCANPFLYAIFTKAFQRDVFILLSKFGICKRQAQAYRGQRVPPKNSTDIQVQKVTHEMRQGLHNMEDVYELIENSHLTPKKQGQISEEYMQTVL
How it was run: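 TSHR-HEK293 cells (800/well) plated 18 h, then compounds with Ro20-1724 and TSH at 1.5 ng/mL final, 30 min at room temperature. cAMP quantified by HTRF (cAMP-d2/anti-cAMP-cryptate, 1 h); 15 concentrations in triplicate.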

[10] = qHTS assay to identify small molecule agonists of the estrogen receptor alpha (ER-alpha) signaling pathway in the presence of an antagonist - cell viability counter screen (AID 1259386);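 also: series mostly up to about 92 µM; cells exposed to compounds for 22 h at 37 °C before the viability read; nearly all actives have a fitted effect of over 30% in size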
How it was run: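 VM7Luc4E2 cells (endogenous full-length ER-alpha, 4×ERE-luciferase) were held 5 days in phenol red-free medium with 10% charcoal-stripped FBS, plated, then given 10.0nM ICI-182,780 and compounds at 15 concentrations for 22hr at 37C; viability read by CellTiter-Fluor fluorescence.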

[11] = molecular target: Progesterone receptor (Homo sapiens) (UniProt P06401); assay: qHTS assay to identify small molecule agonists of the progesterone receptor (PR) signaling pathway (AID 1346784; calls by dose curve; also: nearly all actives have a fitted effect of over 30% in size)
Sequence of Progesterone receptor (Homo sapiens) (P06401 whole entry, looked up): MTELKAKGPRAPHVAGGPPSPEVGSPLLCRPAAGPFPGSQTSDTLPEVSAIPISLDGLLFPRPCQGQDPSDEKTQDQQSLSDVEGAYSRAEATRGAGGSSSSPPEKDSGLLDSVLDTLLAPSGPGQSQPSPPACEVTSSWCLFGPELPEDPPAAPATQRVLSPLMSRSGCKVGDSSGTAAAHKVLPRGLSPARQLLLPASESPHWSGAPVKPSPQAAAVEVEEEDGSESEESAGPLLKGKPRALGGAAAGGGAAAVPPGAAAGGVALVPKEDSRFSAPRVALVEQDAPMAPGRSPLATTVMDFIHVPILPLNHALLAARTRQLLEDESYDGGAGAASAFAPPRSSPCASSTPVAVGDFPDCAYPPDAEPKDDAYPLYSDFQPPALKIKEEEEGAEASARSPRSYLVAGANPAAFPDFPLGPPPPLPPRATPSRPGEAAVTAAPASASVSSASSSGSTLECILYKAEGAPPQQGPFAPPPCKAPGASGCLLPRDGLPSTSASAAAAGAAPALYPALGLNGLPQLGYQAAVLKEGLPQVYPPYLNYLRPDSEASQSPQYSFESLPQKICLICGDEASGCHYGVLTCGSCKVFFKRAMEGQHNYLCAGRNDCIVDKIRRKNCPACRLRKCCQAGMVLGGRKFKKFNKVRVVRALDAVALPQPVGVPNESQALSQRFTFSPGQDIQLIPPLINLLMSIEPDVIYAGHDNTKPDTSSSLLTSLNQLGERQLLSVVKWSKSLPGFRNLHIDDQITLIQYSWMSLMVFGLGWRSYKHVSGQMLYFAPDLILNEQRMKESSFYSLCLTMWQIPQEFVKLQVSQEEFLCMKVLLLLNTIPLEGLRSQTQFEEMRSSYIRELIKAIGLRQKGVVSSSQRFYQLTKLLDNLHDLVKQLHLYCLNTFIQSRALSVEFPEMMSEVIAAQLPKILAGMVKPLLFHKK
How it was run: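 Fluorescence from LiveBLAzer B/G FRET substrate cleavage (2 hr, RT) reported PR activation in PR-UAS-bla HEK 293T cells treated 16 hr at 37C/5% CO2 with compounds; medium contained 2% charcoal-stripped FBS.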

[12] = molecular target: Progesterone receptor (Homo sapiens) (UniProt P06401); assay: qHTS assay to identify small molecule antagonists of the progesterone receptor (PR) signaling pathway (AID 1346795; active = well fitted inhibition curve with a large enough effect in the signal ratio in the repeat runs, not every such curve was filed as active; the % refers to the signal ratio)
How it was run: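 Fluorescence intensity measured 2 hr after adding beta-lactamase FRET substrate to PR-UAS-bla HEK293T cells that had been co-treated 16 hr with compound and 1 nM R5020 (final concentration) in 2% charcoal-stripped FBS.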

[13] = qHTS assay to identify small molecule antagonists of the progesterone receptor (PR) signaling pathway - cell viability counter screen (AID 1346798); also: series mostly up to about 92 µM; nearly all actives have a fitted effect of over 50% in size
How it was run: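 CellTiter-Glo luminescence; PR-UAS-bla HEK293T, 3,000 cells/well; compound + R5020, 16 hr, 37C/5% CO2; 30 min RT before read.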

[14] = qHTS assay to identify small molecule agonists of the progesterone receptor (PR) signaling pathway - cell viability counter screen (AID 1346799; calls by dose curve; also: nearly all actives have a fitted effect of over 45% in size)
How it was run: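 In parallel with the beta-lactamase readout, cytotoxicity toward PR-UAS-bla HEK293T cells was measured by CellTiter-Glo luminescence following 16 hr compound incubation in 2% charcoal-stripped FBS medium.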

[15] = qHTS assay to identify small molecule agonists of the TGF-beta/Smad signaling pathway - cell viability counter screen (AID 1346829); also: top concentration of the series differs between compounds; nearly all actives have a fitted effect of over 45% in size
How it was run: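 CellTiter-Glo luminescence readout; SBE-bla HEK 293T cells, overnight plating, compound 5 hr at 37 C/5% CO2, then bla substrate 2 hr RT, then CellTiter-Glo 30 min RT.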

[16] = molecular target: Estrogen receptor (Homo sapiens) (UniProt P03372); assay: qHTS assay to identify small molecule agonists of the estrogen receptor alpha (ER-alpha) signaling pathway in the presence of an antagonist (AID 1259383; calls by dose curve; also: top concentration of the series differs between compounds; nearly all actives have a fitted effect of over 15% in size)
Sequence of Estrogen receptor (Homo sapiens) (P03372 whole entry, looked up): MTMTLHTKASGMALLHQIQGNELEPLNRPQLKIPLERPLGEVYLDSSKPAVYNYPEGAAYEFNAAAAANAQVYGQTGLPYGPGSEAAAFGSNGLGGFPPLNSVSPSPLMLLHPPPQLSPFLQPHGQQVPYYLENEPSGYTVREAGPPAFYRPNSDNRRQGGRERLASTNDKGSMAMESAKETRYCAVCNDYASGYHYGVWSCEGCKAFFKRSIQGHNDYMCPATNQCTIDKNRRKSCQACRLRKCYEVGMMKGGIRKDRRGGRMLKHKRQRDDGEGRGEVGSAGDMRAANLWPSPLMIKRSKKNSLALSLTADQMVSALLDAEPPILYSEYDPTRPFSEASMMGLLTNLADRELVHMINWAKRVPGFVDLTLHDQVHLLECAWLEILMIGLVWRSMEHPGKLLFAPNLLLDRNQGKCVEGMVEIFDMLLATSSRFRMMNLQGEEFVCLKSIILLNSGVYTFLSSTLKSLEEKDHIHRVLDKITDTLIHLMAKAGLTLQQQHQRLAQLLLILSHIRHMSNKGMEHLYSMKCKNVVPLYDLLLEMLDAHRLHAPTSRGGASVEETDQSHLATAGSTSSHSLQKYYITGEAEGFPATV
How it was run: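 VM7Luc4E2 cells (endogenous full-length ER-alpha, 4×ERE-luciferase) were precultured 5 days in phenol red-free medium with 10% charcoal-stripped FBS, given 10.0nM ICI-182,780 (final), then treated with compounds at 15 concentrations for 22hr at 37C; luminescence read with ONE-Glo.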

[17] = qHTS assay to identify small molecule antagonists of the sonic hedgehog signaling (Shh) pathway (AID 1259369; calls by dose curve; also: nearly all actives have a fitted effect of over 45% in size)
How it was run: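 NIH/3T3-derived 3T3Gli1-Luc cells with stably integrated Gli1-Luc reporter were preincubated 4hr at 37 C, then given compounds in DMSO plus Shh conditioned medium and incubated 24hr. Firefly luciferase luminescence read after 30min reagent at room temperature.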

[18] = qHTS assay to identify small molecule agonists of the estrogen receptor beta (ER-beta) signaling pathway - cell viability counter screen (AID 1259380); also: nearly all actives have a fitted effect of over 30% in size
How it was run: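 ER-beta-UAS-bla HEK293T cells in medium with 2% charcoal-stripped FBS were preincubated 6 hr at 37C, dosed with compound in DMSO for 16 hr, then after the bla read, CellTiter-Glo was added for 30 min at room temperature; luminescence recorded.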

[19] = qHTS assay to identify small molecule antagonists of the TGF-beta/Smad signaling pathway - cell viability counter screen (AID 1346824); also: nearly all actives have a fitted effect of over 50% in size
How it was run: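 SBE-bla HEK 293T cells, incubated overnight, then compound plus 0.25 ng/mL TGF-beta1 (stock added) for 5 hr at 37 C. Viability was read in the same wells by CellTiter-Glo luminescence after 30 min at room temperature.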
% is scaled to controls: 0 for no effect and ±100 for the full control effect.

CCOc1ccccc1OCCN[C@H](C)Cc1ccc(OC)c(S(N)(=O)=O)c1
inactive: outcome [1] | outcome [2] | outcome [3] | Potency [4] | outcome [5] | outcome [6] | outcome [7] | outcome [8] | outcome [9] | outcome [10] | Potency [11] | Potency [12] | outcome [13] | Potency [14] | outcome [15]

N#Cc1cc(NC(=O)C(=O)O)c(Cl)c(NC(=O)C(=O)O)c1
inactive: outcome [1] | outcome [2] | outcome [3] | outcome [6] | outcome [7] | Potency [16] | outcome [9] | outcome [10] | Potency [11] | Potency [12] | Potency [14]

N=C(N)N
inactive: outcome [1] | outcome [2] | outcome [3] | Potency [17] | Potency [18] | outcome [7] | outcome [8] | outcome [9] | outcome [10] | Potency [11] | Potency [12] | outcome [13] | outcome [15]

O=Cc1ccc(C(=O)O)cc1
inactive: outcome [1] | outcome [2] | outcome [3] | Potency [17] | Potency [18] | outcome [7] | Potency [16] | outcome [8] | outcome [9] | outcome [10] | Potency [11] | Potency [12] | outcome [13] | outcome [19] | outcome [15]

CC(C)(C)C(=O)NCCCC(=O)O
inactive: outcome [1] | outcome [2] | outcome [3] | outcome [6] | Potency [18] | Potency [16] | outcome [8] | outcome [9] | outcome [10] | outcome [13] | outcome [19] | outcome [15]

COCCCOc1cc(C[C@@H](C[C@H](N)[C@@H](O)C[C@H](C(=O)NCC(C)(C)C(N)=O)C(C)C)C(C)C)ccc1OC
inactive: outcome [1] | outcome [3] | Potency [17] | outcome [6] | Potency [18] | outcome [7] | Potency [16] | outcome [9] | outcome [10] | outcome [13] | outcome [19] | outcome [15]

O=C(OOC(=O)c1ccccc1)c1ccccc1
inactive: outcome [1] | outcome [2] | outcome [3] | Potency [17] | outcome [7] | Potency [16] | outcome [9] | outcome [10] | Potency [11] | Potency [12] | outcome [19]

N=C(N)N1CCc2ccccc2C1
inactive: viability change, negative = cytotoxic [1] 2.39% [at 8.39 µM] | viability change, negative = cytotoxic [2] 3.14% [at 8.39 µM] | activity change [3] 0.863% [at 8.39 µM] | activity change, negative = inhibition [17] 18.9% [at 8.39 µM] | activity change, negative = cytotoxicity [7] 8.18% [at 8.39 µM] | cAMP activity change [8] 4.39% [at 8.39 µM] | activity change, negative = inhibition [9] 0.0098% [at 8.39 µM] | activity change, negative = cytotoxicity [10] -0.402% [at 8.39 µM] | activity change, negative = inhibition [12] 5.13% [at 8.39 µM] | activity change, negative = cytotoxicity [13] 3.01% [at 8.39 µM] | activity change, negative = cytotoxicity [14] 0.346% [at 8.39 µM] | viability change, negative = cytotoxic [19] -7.19% [at 6.97 µM] | activity change, negative = cytotoxicity [15] -4.14% [at 6.97 µM]

O=C(CCBr)N1CCN(C(=O)CCBr)CC1
inactive: outcome [1] | outcome [2] | outcome [3] | Potency [17] | Potency [18] | outcome [7] | Potency [16] | outcome [8] | outcome [9] | outcome [10] | Potency [11] | Potency [14] | outcome [19] | outcome [15]

Nc1nc(Cl)cc(Cl)n1
inactive: outcome [1] | outcome [2] | outcome [3] | Potency [4] | outcome [5] | outcome [6] | Potency [18] | outcome [7] | Potency [16] | outcome [10] | Potency [11] | Potency [12] | outcome [13] | outcome [19] | outcome [15]
